Records with an inconclusive call do not appear. A number with no mark means an inactive call. Activity calls are given as the source filed them. Calls follow the shape of the full dose curve. Bridge positions count the residues as written; N and C are the ends. Peptide text beside a SMILES is read from it.
% is scaled to controls: 0 for no effect and ±100 for the full control effect.

The nature of this assay: Cytotoxicity counterscreen for inhibitors of SARS-CoV-2 cell entry (AID 1645845). Also: nearly all actives have a fitted effect of over 50% in size. Conditions: cell viability (SARS-CoV-2 entry assay cells); series mostly up to 57.1 µM; activity change, negative = cytotoxicity: at the top concentration. In outline:
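Expi293F/hACE2 cells seeded overnight; cpd pin-transferred in DMSO, 1 h preincubation, + media, 48 h 37 C 5% CO2; ATPLite 1step luminescence; normalized to cells and no cells.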
Take `C[C@]12C=CC(=O)C=C1CC[C@@H]1[C@@H]2[C@@H](O)C[C@@]2(C)[C@H]1CC[C@]2(O)C(=O)COP(=O)(O)O`: the activity change, negative = cytotoxicity was -0.915% [at 11.3 µM].
In the case of `COc1ccc(CNCC(O)COc2ccc3[nH]c(=O)ccc3c2)cc1OC` (stereo not given), the result was inactive.
On to `Cc1ncc(COP(=O)(O)O)c(CN)c1O`, for which the “activity change, negative = cytotoxicity” value was 3.41%.
With `Cn1nnnc1SCC1=C(C(=O)O)N2C(=O)[C@@H](NC(=O)[C@H](OC=O)c3ccccc3)[C@H]2SC1`, the outcome was inactive.
On to `CCC(=O)OC1(C(=O)CCl)C(C)CC2C3CC(F)C4=CC(=O)C=CC4(C)C3(F)C(O)CC21C` (stereo not given), for which the “activity change, negative = cytotoxicity” value is -5.08%.
On to `CC(OC(=O)NCC1(CC(=O)O)CCCCC1)OC(=O)C(C)C` (stereo not given), for which the compound was called inactive.
For the compound `Cc1c(Cl)c(C)[n+]([O-])c(Cl)c1-c1noc(-c2cc(O)c(O)c([N+](=O)[O-])c2)n1`, the call was inactive.
Take `CCCCCCCCCCCCCCCC(=O)OCC(O)C1OC(=O)C(O)=C1O` (stereo not given): the “activity change, negative = cytotoxicity” value was 3.46%.
As to `CC(C)(C)NCC(O)c1ccc(O)c(CO)n1` (stereo not given), the “activity change, negative = cytotoxicity” value is -6.91%.
On to `CC(C)N(CCCCOCC(=O)NS(C)(=O)=O)c1cnc(-c2ccccc2)c(-c2ccccc2)n1`, for which the compound was classed as inactive.
For `CC[N+](CC)(CC)CCC(O)(c1ccccc1)C1CCCCC1` (stereo not given), the “activity change, negative = cytotoxicity” value is 2.37%.
Take `O=P(O)(O)OC1C(OP(=O)(O)O)C(OP(=O)(O)O)C(OP(=O)(O)O)C(OP(=O)(O)O)C1OP(=O)(O)O` (stereo not given): the outcome was inactive.
Take `CC[C@@H]1CCN[C@H](C(=O)N[C@@H]([C@H]2O[C@H](SC)[C@H](O)[C@@H](O)[C@H]2O)[C@H](C)Cl)C1`: the “activity change, negative = cytotoxicity” value was -2.28%.
Still for that read-out and setting: in the case of `N=c1ccn2c(n1)O[C@@H]1[C@@H](O)[C@H](CO)O[C@@H]12` it was 3.22%.
For `O=C(O)c1cc(O)c2c(c1)[C@H]([C@H]1c3cc(C(=O)O)cc(O)c3C(=O)c3c(O[C@@H]4O[C@H](CO)[C@@H](O)[C@H](O)[C@H]4O)cccc31)c1cccc(O[C@@H]3O[C@H](CO)[C@@H](O)[C@H](O)[C@H]3O)c1C2=O`, the “outcome” value is “inactive [at 27.1 µM]”.
Take `CC1CCC(C(C)C)C(OC(=O)c2ccccc2O)C1` (stereo not given): the “activity change, negative = cytotoxicity” value is 2.19%.
With `[Mn].[O]=[Mn][OH].[O]=[Mn][OH]`, the result was inactive.
Take `CCCCC(CC)COc1ccc(-c2nc(-c3ccc(OC)cc3)nc(-c3ccc(OCC(CC)CCCC)cc3O)n2)c(O)c1` (stereo not given): the activity change, negative = cytotoxicity is -8.22% [at 5.25 µM].
As for `CC(C)(C)C(=O)OCOC(=O)[C@@H]1N2C(=O)[C@@H](N=CN3CCCCCC3)[C@H]2SC1(C)C`, the “activity change, negative = cytotoxicity” value was 2.98%.
With `NCCCC[C@H](NC(=O)[C@@H]1CCCN1C(=O)[C@@H]1CSSC[C@H](NC(=O)CNC(=O)CNC(=O)CN)C(=O)N[C@@H](Cc2ccc(O)cc2)C(=O)N[C@@H](Cc2ccccc2)C(=O)N[C@@H](CCC(N)=O)C(=O)N[C@@H](CC(N)=O)C(=O)N1)C(=O)NCC(N)=O` (H-GGGCYFQNCPKG-NH2; disulfide 4-9), the compound was classed as inactive.
On the same count and under the same terms, in the case of `CN1c2c(nc(N)[nH]c2=O)NC[C@@H]1CNc1ccc(C(=O)N[C@@H](CCC(=O)O)C(=O)O)cc1` it was “inactive [at 5.25 µM]”.
As for `O=C(O)C(O)[C@H](O)[C@H](O)[C@H](O)[C@H](O)CO` (stereo not given in full), the compound was classed as inactive.
With `CC(=O)N(CC(C)C(=O)O)c1c(I)cc(I)c(N)c1I` (stereo not given), the “activity change, negative = cytotoxicity” value is 1.28%.
Take `CCCCN(CCCC)C(=S)[S-].CCCCN(CCCC)C(=S)[S-].[Zn+2]`: the compound was classed as inactive.
For `C=C1c2c(Cl)ccc(O)c2C(O)=C2C(=O)[C@@]3(O)C(O)=C(C(N)=O)C(=O)[C@@H](N(C)C)[C@@H]3[C@@H](O)[C@H]12`, the “activity change, negative = cytotoxicity” value is -17%.
For the compound `C=CC1(C)CC(=O)C2(O)C(C)(O1)C(OC(C)=O)C(OC(=O)CCN(C)C)C1C(C)(C)CCC(O)C12C` (stereo not given), the “activity change, negative = cytotoxicity” value is -21.6%.
For the compound `Cc1ccc(S(=O)(=O)O)cc1`, the result was inactive.
In the case of `COc1cc(N)cn[n+]1-c1ccccc1`, the compound was classed as inactive.
Turning to `COc1nc2ccc(Br)cc2cc1[C@@H](c1ccccc1)[C@@](O)(CCN(C)C)c1cccc2ccccc12`, the “activity change, negative = cytotoxicity” value was -7.94%.
Turning to `COc1ccc2c(=O)c(C)c(-c3ccccc3)oc2c1CN(C)C`, the call was inactive.
For `O=C(Nc1ccc(O)cc1)c1ccccc1O`, the “activity change, negative = cytotoxicity” value is -18.2%.
As to `COC1=C(C(=O)O)N2C(=O)[C@@H](NC(=O)[C@H](N)C3=CCC=CC3)[C@H]2SC1`, the “activity change, negative = cytotoxicity” value was 1.33%.
With `CCOC(=O)[C@@H](N)CS`, the outcome was inactive.
Turning to `CO/N=C(\C(=O)N[C@@H]1C(=O)N2C(C(=O)OCOC(=O)C(C)(C)C)=C(/C=C\c3scnc3C)CS[C@H]12)c1csc(N)n1`, the compound was classed as inactive.
On the same count and under the same terms, the result for `Cc1c(C)c2c(c(C)c1OC(=O)CCC(=O)O)CC[C@@](C)(CCC[C@H](C)CCC[C@H](C)CCCC(C)C)O2` reads “inactive”.

These data come from PubChem BioAssay (NCATS).
